Bioassay records deposited in PubChem BioAssay by several laboratories.
H9c2 protect: modulators protecting cardiomyocytes from myocardial damage | protection from H2O2 cell death, % at 20 µM | actives 0.63% (n = 360,000) | H9c2 cardiomyocytes, H2O2 injury protection, ATPLite, 2 h | AID 588492;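 active means compounds giving at least 50% protection of heart cells from peroxide-induced death in the single-dose screen, raw or plate-pattern-corrected value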;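 further: 0% = DMSO wells with peroxide and 100% = DMSO wells without peroxide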
Gli-Sufu block: Gli-Sufu pathway antagonism; Sufu-KO-LIGHT fibroblasts, Gli luciferase reporter luminescence; inhibition, % at 5 µM; actives 0.74% (n = 340,000);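 active means inhibition above about 55%, limit read from the data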;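 further: 0% = DMSO-treated cells and 100% = wells with medium but no cells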
Jurkat NFkB inh: lowers PMA/ionomycin-induced NF-kB signal in Jurkat cells; actives 0.53% (n = 330,000); AID 435003; inhibition, % at 4 µM; PMA/ionomycin-induced NF-kB luciferase reporter, luminescence; in the data active means inhibition above about 50%
697 NFkB inh: inhibitors of the PMA/ionomycin-induced NF-kB reporter in 697 B cells. 697 B-cell NF-kB luciferase reporter, 16 h. AID 435022. actives 0.33% (n = 330,000). inhibition, % at 4 µM; in the data active means inhibition above about 35%
H9c2 TAG inh: inhibitors of triacylglycerol accumulation. H9c2 cells, Nile Red lipid (TAG) fluorescence; cells loaded with 200 µM oleic acid. actives 0.66% (n = 230,000). inhibition, % at 12.5 µM. AID 651582;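 active means pattern-corrected inhibition of lipid staining of at least 50% with the nuclear-stain viability signal not falling by more than 50%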;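 further: 0% = DMSO wells and 100% = triacsin C control wells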
COUP-TFII inh: inhibitors of human COUP-TFII (NR2F2). HEK293T NGFI-A luciferase reporter, luminescence. AID 686940. actives 0.7% (n = 370,000). inhibition, % at 8.6 µM. P24468;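 active means inhibition above a per-plate cutoff, mean inhibition of test wells between control levels plus 3 SD, cut at about 38% in these data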;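 further: cells cotransfected with COUP-TFII expression vector driving the NGFI-A reporter; 0% = median of COUP-TF2 test wells and 100% = reporter-only cells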
Target sequence (P24468 whole entry, looked up): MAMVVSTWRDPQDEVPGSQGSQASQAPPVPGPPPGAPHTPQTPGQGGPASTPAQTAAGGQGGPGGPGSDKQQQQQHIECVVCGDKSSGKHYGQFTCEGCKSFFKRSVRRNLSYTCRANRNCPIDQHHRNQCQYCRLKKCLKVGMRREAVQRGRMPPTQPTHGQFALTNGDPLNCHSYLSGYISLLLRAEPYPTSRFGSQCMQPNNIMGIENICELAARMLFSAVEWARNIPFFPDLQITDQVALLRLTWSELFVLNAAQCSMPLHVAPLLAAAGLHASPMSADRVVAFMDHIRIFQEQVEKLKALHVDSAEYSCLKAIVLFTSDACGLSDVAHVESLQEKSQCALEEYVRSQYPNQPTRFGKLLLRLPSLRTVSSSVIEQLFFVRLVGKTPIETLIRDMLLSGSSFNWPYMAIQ
Gli antag conf: confirmation of Gli-SUFU pathway antagonists; shares compounds with Gli-Sufu block; Sufu-KO-LIGHT cells, Gli luciferase reporter, luminescence; inhibition, % at 5 µM; actives 40% (n = 2,500);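 active means mean inhibition at 5 µM reaching about 45%, limit read from the data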;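 further: plate controls were DMSO-treated cells for no effect and wells lacking cells for full effect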
SufuKO cytotox: cytotoxic in Gli-SUFU antagonist counter-screen; AID 651994; shares compounds with Gli-Sufu block; Sufu-KO-LIGHT cells cytotoxicity, ATP luminescence; actives 32% (n = 2,500); cytotoxicity, % at 5 µM;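 active means mean cytotoxicity at 5 µM above about 25%, limit read from the data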;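 further: cells exposed to compound overnight for roughly 16 to 18 hours; plate controls were DMSO wells with cells for no effect and medium without cells for full effect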
Wnt3a cs: inhibits Wnt3a reporter, counter-screen for Gli-SUFU antagonists; shares compounds with Gli-Sufu block; Wnt-LIGHT cells, Wnt3a-driven luciferase reporter, luminescence; inhibition, % at 6.25 µM; actives 20% (n = 2,500); AID 651995;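 active means mean inhibition above about 25%, limit read from the data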
Active calls of the source: *; . = not tested or not shown. Sampled rows, rich in hits. Any-hit rate of the full collection: about 2.6%.

SMILES	H9c2 protect	Gli-Sufu block	Jurkat NFkB inh	697 NFkB inh	H9c2 TAG inh	COUP-TFII inh	Gli antag conf	SufuKO cytotox	Wnt3a cs
CCOC(=O)CN1C(=O)/C(=C/c2ccccc2Br)Oc2ccccc21	-10	57*	15	-13	.	2	12	7	-8
CC(=O)N1c2ccc(S(=O)(=O)N3CCC(C(=O)N4CCCCC4)CC3)cc2CC1C (stereo not drawn)	-9	55	21	-9	.	12	49*	24	-5
COCC(=O)Nc1ccc2c(c1)C(=O)N(C)[C@@H]1CC[C@@H](CC(=O)OC)O[C@H]1CO2	.	.	.	.	.	-10	.	.	.
COCCNC(=O)NC1(C(F)(F)F)Oc2ccc(Cl)cc2O1 (stereo not drawn)	11	41	15	-19	-11	-5	.	.	.
COc1ccc2oc(C(=O)N3CCN(C(c4ccccc4)c4ccccc4)CC3)c(C)c2c1	-8	10	-2	-46	2	-5	.	.	.
CCOC(CN=c1nc(N(C)C)ss1)OCC	-16	84*	.	.	16	24	62*	30*	12
CCCC/C=C1/[C@@H](CC)N(Cc2ccc(OC)cc2OC)C2=N[C@@H](c3ccccc3)CC(=O)N21	.	.	.	.	.	7	.	.	.
O=C(NCC1CCN(C(=O)C(=O)c2cccs2)CC1)c1cccnc1	.	.	.	.	.	2	.	.	.
Cc1ccc(-n2c(-c3ccc(Cl)cc3)c[n+]3c2CCC3)cc1	-10	76*	21	18	-8	34	77*	37*	7
COc1ccccc1N1CCN(CC(O)c2c(C)[nH]c3ccccc23)CC1 (stereo not drawn)	3	61*	-4	16	.	-5	20	21	-29
CC(=O)Nc1ccc(NC(=O)C2CC(=O)Nc3nc4ccccc4n32)cc1 (stereo not drawn)	-3	0	8	-20	-4	-2	.	.	.
CCOC(=O)Cn1c(Br)nc2c1c(=O)[nH]c(=O)n2C	10	99*	-9	5	.	10	12	7	-15
COc1ccccc1-c1nc(-c2ccccn2)no1	-13	-27	-28	-96	2	7	.	.	.
Cc1ccccc1-n1nc(C(=O)c2cccs2)cc(-c2nc3ccccc3[nH]2)c1=N	-14	59*	-12	-31	3	-22	35	8	-82
O=C(Cc1n[nH]c(=O)c2ccccc12)OCC(=O)N(Cc1ccccc1)Cc1ccccc1	46	0	6	14	-8	14	.	.	.
CCOc1ccc(CN(C)C(=O)CNC(=O)c2ccccc2)cc1	1	-2	8	19	.	-8	.	.	.
COc1ccc(C(=O)c2cc([N+](=O)[O-])ccc2N2CCOCC2)cc1	-1	53	.	.	38	-55	58*	62*	-15
C[C@@H]1CN([C@H](C)CO)C(=O)c2cc(NC(=O)Nc3ccc(C(F)(F)F)cc3)ccc2O[C@H]1CN(C)S(=O)(=O)c1cccs1	-3	5	-7	-1	7	24	.	.	.
O=C(OCCN1CCN(C2CN(Cc3cn(Cc4ccccc4C(F)(F)F)nn3)S(=O)(=O)C2)CC1)c1cc2ccccc2o1 (stereo not drawn)	.	.	.	.	.	13	.	.	.
CN(C)C(=O)CCc1ccc2c3c([nH]c2c1)[C@]1(C)[C@@H](C(=O)N2CCCCC2)C[C@H](CC(=O)NC(C)(C)C)C(=O)N1CC3	4	2	.	-1	-1	-18	.	.	.
O=[N+]([O-])c1ccc(CN2CCCCCC2)cc1	-2	22	6	7	.	7	.	.	.
C[C@@H]1CCCN1c1cccc2c1S(=O)(=O)N1CC[C@@H](C1)O2	.	.	.	.	.	11	.	.	.
C=COC(=O)NC1CCc2cc(OC)c(OC)c(OC)c2-c2ccc(SC)c(=O)cc21 (stereo not drawn)	0	66*	.	.	22	-65	64*	63*	40*
CSC(=S)N/N=C(\C)c1ccccc1	8	72*	9	-11	.	-20	34	18	-5
COC(=O)C1CN(C2CC2)CCS(=O)(=O)N1Cc1cn(Cc2ccccc2)nn1 (stereo not drawn)	.	.	.	.	.	4	.	.	.
SMILES	H9c2 protect	Gli-Sufu block	Jurkat NFkB inh	697 NFkB inh	H9c2 TAG inh	COUP-TFII inh	Gli antag conf	SufuKO cytotox	Wnt3a cs
COc1ccc(C(=O)Nc2ccc3oc(-c4cccc(F)c4)nc3c2)cc1OC	6	4	-2	-7	19	-2	.	.	.
CN(CC(=O)Nc1ccccc1Cl)C(=O)CN1C(=O)C2CC=CCC2C1=O (stereo not drawn)	-3	55	-5	-2	-6	-6	5	-1	10
CS(=O)(=O)N1CCC[C@]2(CC[C@H](CCC#N)O2)C1	.	.	.	.	.	-13	.	.	.
O=C(COC(=O)c1cc(Cl)nc2ccccc12)c1ccc(Cl)cc1	-3	53	-4	-22	.	-3	10	23	-16
Cc1ccc(-c2nnc(NC(=O)c3ccco3)o2)c(C)c1	-19	73*	-8	-34	3	-23	4	13	-15
CC1=C(C(=O)Nc2ccccc2C)C(c2ccc(C)o2)C2=C(CCCC2=O)N1 (stereo not drawn)	6	97*	-10	-24	.	-3	15	6	35*
Cc1cc(/C=N/n2cnnc2)c(C)n1-c1ccc(OCc2ccc(F)cc2)cc1	-22	74*	7	-93	.	3	74*	28*	22
CC(c1ccc(F)cc1)n1cc(C(=O)NCCN(C)C)nn1 (stereo not drawn)	2	57*	-31	-35	-20	-7	29	21	6
CCOC(=O)C1=NOC(C(=O)NCc2ccccc2)(C(=O)c2ccc(OC)cc2)C1 (stereo not drawn)	.	.	.	.	.	-14	.	.	.
O=C(N/N=C/c1c[nH]c2ccccc12)c1ccn(Cc2ccc(Cl)cc2Cl)n1	-13	12	22	4	-1	4	.	.	.
COc1ccc(S(=O)(=O)Cc2ccc(C(=O)NCC(OC)OC)o2)cc1	3	54	-8	-9	.	0	20	11	1
COC(=O)C1=C(C)N(Cc2cccc(C(F)(F)F)c2)C(=NCC2CC2)NC1c1cccc(C(F)(F)F)c1 (stereo not drawn)	.	.	.	.	.	11	.	.	.
COC(=O)[C@]12C[C@H](CC(=O)NCCC(C)C)C(=O)N(Cc3ccc4c(c3)OCO4)C1=C[C@H](COCc1ccccc1)O[C@@H]2C	.	.	.	.	.	0	.	.	.
COc1ccc(CNC(=O)C2CCN(S(=O)(=O)N3CCC4(CC3)OCCO4)CC2)c(OC)c1	-5	99*	-19	-25	.	13	3	-12	-23
C=CCN1[C@H](CC(C)C)COc2cc(N3CCSCC3)ccc2S1(=O)=O	.	.	.	.	.	9	.	.	.
